“And” between values parts separate entries of the source, which are not always exact repeats. Equal entries are not always repeated. Results filed as inconclusive are left out. Where a call stands in place of a potency, no number is given. The source made the active and inactive calls. The call rests on the fitted dose curve; in most records, active means well fitted curve in the direction sought with a large enough effect in the repeat runs; inconclusive means weak or mixed curves; inactive means no such curve, though single readings can be large; an effect the other way counts as inactive or inconclusive.

From PubChem BioAssay (Tox21) come the findings set out here.

The nature of the first assay: qHTS RealTime-Glo MT Cell Viability Assay in HEK293 cells - 0 hour (AID 1224880). Further: top concentration of the series differs between compounds; nearly all actives have a fitted effect of over 45% in size. The following applies: RealTime-Glo luminescence; series mostly up to 76.8 µM. Summed up:
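Luminescence, which tracks viable cell number through reduction of the prosubstrate to a NanoLuc substrate, was read over continuous 37 C culture. Cells (600/well) were premixed with reagent and rested 5 h before 23 nL of compound in DMSO was pinned.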
With `CCC(=O)CC(C)CC` (stereo unspecified), the activity change, negative = cytotoxicity is 6.1% [at 0.29 µM] (inactive). `C=C/C=C/C=C/CCCCC`: the activity change, negative = cytotoxicity was 0.841% [at 15.8 µM] (inactive). For the molecule `Oc1c(Br)cc(Br)c2cccnc12`, the Potency entry was “inactive”.

Regarding `CCCCCCCC/C=C\CCCCCCCC(=O)NCc1ccc(O)c(OC)c1`, the Potency result was “inactive”.

As for `O=S(O)O`, the activity change, negative = cytotoxicity was 10.2% [at 15.8 µM] (inactive).

As for `NCCCCCCNCCCCCCN`, the Potency entry was “inactive”. Still for that read-out and setting: the result for `C=CC/C=C/C/C=C/C/C=C/C` reads “inactive”; that for `C=CCCCCCCC=C`, “inactive”. The same measure, in the same setting: the value for `CCCCN(C)C` was “inactive”; that for `CCCCCCCCCCCCCCCC` was “inactive”; that for `CCc1cccc(CC)c1NC(=O)C(=O)O` was “inactive”. `O=C1OC(OC(=O)c2cccnc2Nc2cccc(C(F)(F)F)c2)c2ccccc21` (stereo unspecified): the Potency result is “inactive”. The same measure, in the same setting: the result for `CN1[C@@H]2CC[C@H]1CC(OC(=O)C(CO)c1ccccc1)C2` (stereo partly specified) reads “inactive”. On the same count and under the same terms, the value for `CC(COC(=O)c1ccccc1)OC(=O)c1ccccc1` (stereo unspecified) was “inactive”. On the same count and under the same terms, the result for `CCOC(=O)CN` reads “inactive”. Regarding `COC(=O)CC(C)CCC=C(C)C` (stereo unspecified), the Potency result is “inactive”. Take `CCCCCCCC(=O)OCC`: the Potency entry was “inactive”. Still for that read-out and setting: the result for `CCOC(/C=C(\C)CCC=C(C)C)OCC` reads “inactive”; that for `CCC1CCCCC1`, “inactive”; that for `O=C1c2c(O)ccc(O)c2C(=O)c2c(NCCNCCO)ccc(NCCNCCO)c21`, “inactive”. Still for that read-out and setting: the result for `Cc1c(-c2ccc(O)cc2)n(Cc2ccc(OCCN3CCCCCC3)cc2)c2ccc(O)cc12` reads “inactive”; that for `C=CC(C)(CCC=C(C)C)OC(=O)/C=C/c1ccccc1` (stereo unspecified), “inactive”; that for `COc1nccnc1CC(C)C`, “inactive”.

For the molecule `CCCCC(CC)COC(=O)c1ccc(O)cc1` (stereo unspecified), the Potency entry is “inactive”. On the same count and under the same terms, the result for `Cc1c(C(=O)O)cccc1[N+](=O)[O-]` reads “inactive”; that for `Clc1ccccc1CN1CCc2sccc2C1`, “inactive”. The same measure, in the same setting: the value for `Clc1ccc(C(c2ccccc2Cl)C(Cl)Cl)cc1` (stereo unspecified) was “inactive”. Still for that read-out and setting: the value for `CCC(C)c1ccccc1` (stereo unspecified) was “inactive”; that for `CCCCCCCOC(=O)c1ccccc1C(=O)OCCCCCCC` was “inactive”; that for `COCC(=O)O[C@]1(CCN(C)CCCc2nc3ccccc3[nH]2)CCc2cc(F)ccc2[C@@H]1C(C)C` was “inactive”. Regarding `O[C@@H](c1cc(C(F)(F)F)nc2c(C(F)(F)F)cccc12)[C@H]1CCCCN1`, the Potency result was “inactive”. Regarding `CC(C)=C1CC[C@@H](C)CC1=O`, the Potency entry was “inactive”.

Regarding `SCCCCCCCCS`, the Potency result was “inactive”.

The next assay is described as follows: A CellTox Green Cytotoxicity Assay to monitor cytotoxicity in HEK293 cells - 32 hour (AID 1224881). Further: nearly all actives have a fitted effect of over 40% in size. Further: potency means the concentration at half of the fitted maximal effect. The following applies: CellTox Green fluorescence; series mostly up to 76.8 µM. In outline: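 Fluorescence from a DNA-binding dye excluded by viable cells was measured repeatedly in the same HEK293 wells (600 cells/well) during continuous compound exposure at 37 C. Each assay gives one read point: 0, 8, 16, 24, 32 or 40 h.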
On to `CCC(=O)CC(C)CC` (stereo unspecified), for which the cytotoxicity increase is 9.56% [at 0.29 µM] (inactive). For the molecule `C=C/C=C/C=C/CCCCC`, the cytotoxicity increase is 13.2% [at 15.8 µM] (inactive).

Take `Oc1c(Br)cc(Br)c2cccnc12`: the Potency result is “inactive”. As for `CCCCCCCC/C=C\CCCCCCCC(=O)NCc1ccc(O)c(OC)c1`, the Potency result was “inactive”. Same read-out and setting: the value for `CCCOc1sc(C(=O)N2CCC(c3cc(CN)ccc3F)CC2)c(C)c1Br` was 31.8 µM (active). In the case of `O=S(O)O`, the cytotoxicity increase was 0.593% [at 15.8 µM] (inactive). `NCCCCCCNCCCCCCN`: the Potency entry is “inactive”. `C=CC/C=C/C/C=C/C/C=C/C`: the Potency result is “inactive”. Same read-out and setting: the value for `C=CCCCCCCC=C` was “inactive”; that for `CCCCN(C)C` was “inactive”; that for `CC(NCCC(c1ccccc1)c1ccccc1)c1ccccc1` (stereo unspecified) was 21.3 µM (active). The same measure, in the same setting: the result for `CCCCCCCCCCCCCCCC` reads “inactive”; that for `CCc1cccc(CC)c1NC(=O)C(=O)O`, “inactive”. On to `O=C1OC(OC(=O)c2cccnc2Nc2cccc(C(F)(F)F)c2)c2ccccc21` (stereo unspecified), for which the Potency result was “inactive”.

Take `CN1[C@@H]2CC[C@H]1CC(OC(=O)C(CO)c1ccccc1)C2` (stereo partly specified): the Potency result was “inactive”. Same read-out and setting: the value for `CC(COC(=O)c1ccccc1)OC(=O)c1ccccc1` (stereo unspecified) was “inactive”; that for `CCOC(=O)CN` was “inactive”.

Consider `COC(=O)CC(C)CCC=C(C)C` (stereo unspecified), for which the Potency result is “inactive”. Same read-out and setting: the result for `CCCCCCCC(=O)OCC` reads “inactive”; that for `CCOC(/C=C(\C)CCC=C(C)C)OCC`, “inactive”; that for `CCC1CCCCC1`, “inactive”. Same read-out and setting: the result for `CCCCCCCCCCCCCCNCCO` reads 19 µM (active); that for `O=C1c2c(O)ccc(O)c2C(=O)c2c(NCCNCCO)ccc(NCCNCCO)c21`, “inactive”. For the molecule `Cc1c(-c2ccc(O)cc2)n(Cc2ccc(OCCN3CCCCCC3)cc2)c2ccc(O)cc12`, the Potency was 19 µM (active). On the same count and under the same terms, the result for `C=CC(C)(CCC=C(C)C)OC(=O)/C=C/c1ccccc1` (stereo unspecified) reads 38.9 µM (active); that for `COc1nccnc1CC(C)C`, “inactive”.

On to `CCCCC(CC)COC(=O)c1ccc(O)cc1` (stereo unspecified), for which the Potency is 43.5 µM (active) and 21.9 µM (active). Take `Cc1c(C(=O)O)cccc1[N+](=O)[O-]`: the Potency result is “inactive”.

In the case of `Clc1ccccc1CN1CCc2sccc2C1`, the Potency result is “inactive”. On the same count and under the same terms, the value for `Clc1ccc(C(c2ccccc2Cl)C(Cl)Cl)cc1` (stereo unspecified) was “inactive”; that for `CCC(C)c1ccccc1` (stereo unspecified) was “inactive”. Still for that read-out and setting: the result for `CCCCCCCOC(=O)c1ccccc1C(=O)OCCCCCCC` reads “inactive”; that for `COCC(=O)O[C@]1(CCN(C)CCCc2nc3ccccc3[nH]2)CCc2cc(F)ccc2[C@@H]1C(C)C`, 21.3 µM (active).
